Screening results (PubChem BioAssay)
HP1b binding inh = blocks HP1-beta chromodomain binding to methylated histone tails; Potency, µM (series often up to 114 µM), actives largely listed as inhibitors; P83916; AlphaScreen HP1-beta / biotin-H3K9me3 peptide binding; AID 540317; 390,000 tested, 0.56% active; note: nearly all actives have a fitted effect of over 70% in size
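HP1-beta protein (50 nM final) preincubated 30 min at room temperature with biotinylated H3(1-18)K9me3 peptide (50 nM) in PBS pH 7.4, 0.01% Tween-20, then compound added for 30 min. AlphaScreen streptavidin donor/nickel chelate acceptor beads (10 ug/mL final), 30 min dark, luminescence read.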
G9a inh = inhibitors of human histone lysine methyltransferase G9a. Q96KQ7. G9a H3K9 monomethylation, AlphaScreen, 2 h. Potency, µM (highest dose often 102 µM), actives largely listed as inhibitors. 350,000 tested, 8.8% active. AID 504332; note: nearly all actives have a fitted effect of over 75% in size
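Step 1: enzyme (final 20 nM) with compound, 15 min RT. Step 2: substrate peptide 500 nM and SAM 20 uM, 2 h RT. Step 3: anti-H3K9me1 antibody and AlphaScreen beads, 10 min, then plate read.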
Six1-Eya2 blk = inhibitors of human Six1/Eya2 interaction; AlphaScreen GST-Six1/His-Eya2 binding, biochemical; hits give low values; activity change, % (concentration not given with the values); 360,000 tested, 0.56% active; AID 651725; in the data active = activity change below about -65%; inconclusive = mostly about -30% to -63%
Target sequence (O00167 whole entry, looked up): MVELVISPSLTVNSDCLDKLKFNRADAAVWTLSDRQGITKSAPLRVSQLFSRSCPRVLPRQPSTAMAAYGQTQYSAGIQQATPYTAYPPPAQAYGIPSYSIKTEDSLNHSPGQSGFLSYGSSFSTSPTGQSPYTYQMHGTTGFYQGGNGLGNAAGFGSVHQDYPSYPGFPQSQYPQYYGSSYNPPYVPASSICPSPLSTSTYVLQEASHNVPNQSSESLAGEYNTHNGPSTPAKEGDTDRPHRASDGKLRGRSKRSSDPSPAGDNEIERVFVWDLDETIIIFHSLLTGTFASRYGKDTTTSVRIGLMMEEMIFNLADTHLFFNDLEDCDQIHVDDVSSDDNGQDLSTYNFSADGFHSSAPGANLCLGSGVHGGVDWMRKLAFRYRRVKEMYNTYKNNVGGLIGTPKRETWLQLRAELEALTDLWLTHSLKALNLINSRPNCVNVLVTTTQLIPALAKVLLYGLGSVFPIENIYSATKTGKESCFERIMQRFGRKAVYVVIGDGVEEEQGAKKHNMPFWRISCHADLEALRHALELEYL
Target sequence (Q15475 whole entry, looked up): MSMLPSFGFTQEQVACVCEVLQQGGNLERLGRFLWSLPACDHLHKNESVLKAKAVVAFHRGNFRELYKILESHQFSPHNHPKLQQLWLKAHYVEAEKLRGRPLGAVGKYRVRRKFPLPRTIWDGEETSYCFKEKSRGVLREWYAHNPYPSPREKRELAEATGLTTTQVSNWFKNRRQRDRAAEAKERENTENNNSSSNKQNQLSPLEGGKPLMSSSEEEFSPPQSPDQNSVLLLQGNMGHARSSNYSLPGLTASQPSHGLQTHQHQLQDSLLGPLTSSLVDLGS
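Homogeneous AlphaScreen proximity assay pairing GST-Six1 with His-tagged Eya2 (added as 5X mix: 250 nM and 500 nM) in 50 mM Tris pH 8.0, 300 mM NaCl, 1 mM TCEP. Glutathione donor and nickel acceptor beads; 1 h, 37 °C, dark.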
JMJD2A Tudor = JMJD2A Tudor domain (human) inhibition | Potency, µM (titrated, usually from 114 µM), actives largely listed as inhibitors | O75164 | 390,000 tested, 4.4% active | AID 504339 | AlphaScreen JMJD2A-Tudor / H3K4me3 peptide binding; note: nearly all actives have a fitted effect of over 50% in size
BAZ2B inh = blocks human BAZ2B; Q9UIF8; AlphaScreen BAZ2B-H3K14Ac peptide displacement; Potency, µM (highest dose often 114 µM), hits mostly inhibitors; 360,000 tested, 4.4% active; note: nearly all actives have a fitted effect of over 60% in size
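Multi-concentration screen (max 110 uM) measuring displacement of acetylated histone H3 peptide from BAZ2B by AlphaScreen, using 50 nM protein, 50 nM peptide and 10 ug/mL streptavidin donor plus Ni-chelate acceptor beads.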
CtBP-E1A blk = CtBP/E1A binding inhibition; activity change, % (test concentration not listed); AlphaScreen GST-E1A/His-CtBP binding, 1536-well; hits give low values; 340,000 tested, 0.49% active; AID 651724; in the data active = activity change below about -65%; inconclusive = mostly about -30% to -63%
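In 5 uL wells, 23 nL compound meets equimolar GST-E1A and His-CtBP (5X stock 125 nM each) for 2 h, 37 °C. Beads (5X, 50 ug/mL) then 1 h, 37 °C, dark.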
Numbers stand for hits; . = inactive; ? = inconclusive; / = not tested or not shown; ! = not active in a repeat; [ ] = remark or other dose. Hits are enriched below; roughly 10% of the tested compounds scored in any of these assays. Unless noted, calls come from the whole dose curve; as a rule, active = well fitted inhibition curve with a large enough effect; inconclusive = small, poorly fitted or top-dose-only effect; inactive = no such curve, though single readings can be large or run the other way.

SMILES	HP1b binding inh	G9a inh	Six1-Eya2 blk	JMJD2A Tudor	BAZ2B inh	CtBP-E1A blk
C[C@]12CCC3C(CC[C@H]4CC(O)CC[C@]34C)C1CC/C2=N/NC(=O)c1ccncc1 (stereo partly drawn)	.	.	.	.	.	.
Cc1ccc(/C=C2/C(=O)NC(=O)N(CCc3ccc(F)cc3)C2=O)o1	.	.[0.501 µM]	.	.	.	.
CCc1nnc(NS(=O)(=O)c2ccc(N=Cc3c(O)n(-c4ccc(Cl)cc4)c(=O)[nH]c3=O)cc2)s1	.	?	.	35µM	.	.
O=C1N=NC2=C1c1c3ccccc3c(O)n1CC2	?	.	.	.	.	.
CN(C)c1ccc(Cc2ccc(N(C)C)cc2)cc1	20µM	/	-92	25µM	/	/
CC(C)(C)c1ccc(-c2n[nH]c(=S)n2CCCN2CCOCC2)cc1	.	6.31µM	.	10µM	.	.
CNC(=O)Oc1ccc2ncccc2c1	.	44.7µM	.	.	.	.
CCC(C(=O)Nc1ccccc1F)N1C(=O)CN=C(c2ccccc2)c2ccccc21 (stereo not drawn)	.	.	/	.	/	/
C=CCN1C(=O)/C(=C/c2cccs2)C(=O)NC1=S	.	8.9µM	.	79µM	?	.
CCN(CC)CCN=Cc1c(O)n(CCC2=CCCCC2)c(=O)[nH]c1=O	.	.[12.7 µM]	.	.	.	.
C/C(=N\NC(=O)c1ccccc1)c1c(O)n(Cc2ccccc2)c(=O)[nH]c1=O	.	.	.	.	.	.
CC(C)(C)c1ccc(C(=O)NCCN2CCOCC2)cc1	.	/	.	.	/	/
COc1ccc(-c2nc(CN3C(=O)CN=C(c4ccccc4Cl)c4cc(Cl)ccc43)c(C)o2)cc1OC	.	.	/	.	.	/
C=CCN1C(=O)NC(=O)/C(=C\c2ccc(-c3ccccc3[N+](=O)[O-])o2)C1=O	.	22.4µM	.	?	79.4µM	.
COc1ccc(/C=C/C=C2C(=O)NC(=S)NC2=O)cc1	.	/	.	.	/	.
Cc1ccccc1CN1C(=O)C(C)N=C(c2ccccc2)c2ccccc21 (stereo not drawn)	.	.	/	.	.	/
CN1C(=O)/C(=C\N2CCc3ccccc32)C(=O)NC1=S	.	?	.	?	.	.
Cc1cc(-c2n[nH]c(=S)n2CC(C)C)cs1	?	3.2µM	.	5.6µM	.	.
CN1C(=O)C(=Cc2ccccc2OCCOc2ccc([N+](=O)[O-])cc2)C(=O)N(C)C1=O	.	10µM	.	?	50.1µM	.
CC1C(=O)OC2O[C@]3(C)CC[C@H]4C(C)CCC1[C@]24OO3 (stereo partly drawn)	/	.[2.33 µM]	/	/	/	/
Cc1cc2ccccc2n1CCNC(=O)COc1ccccc1	?	50µM	.	20µM	?	.
C=C[C@H]1CN2CC[C@@H]1C[C@H]2[C@@H](O)c1ccnc2ccccc12	/	.[21.5 µM]	/	/	/	/
C[N+]1(C)[C@@H]2CC(OC(=O)[C@@H](CO)c3ccccc3)C[C@@H]1[C@H]1O[C@H]12 (stereo partly drawn)	/	.	/	/	/	/
O=C(Cc1ccccc1)N1CCN(Cc2ccc(F)cc2)CC1	?	/	.	10µM	79.4µM	/
CCN(CC)c1ccc(/C=C2\C(=O)NC(=O)N(CC3CCCO3)C2=O)cc1 (stereo not drawn)	.	?	.	.	?	/
SMILES	HP1b binding inh	G9a inh	Six1-Eya2 blk	JMJD2A Tudor	BAZ2B inh	CtBP-E1A blk
CCCC(C)(COC(N)=O)COC(=O)NC1CC1 (stereo not drawn)	/	.[12.7 µM]	/	/	/	/
COc1ccc(-n2c(/C=C/c3ccc(O)c(OC)c3)nc3ccccc3c2=O)cc1	.	/	.	.	.	/
COc1ccc(OCC(=O)N2CCN(C(C)C)CC2)cc1	?	10µM	.	1.4µM	56µM	.
CCOC(=O)c1c(NC(=O)c2c(N)n(CCCOC)c3nc4ccccc4nc23)sc2c1CCCC2	.	.	.	.	.	.
COc1cc(C=C2C(=O)NC(=O)NC2=O)ccc1OCc1ccc([N+](=O)[O-])cc1	.	25.1µM	.	35.5µM	/	.
Cc1ccccc1-c1ccc2n1Cc1cnnn1-c1ccccc1-2	?	/	?	50.1µM	/	?
Cc1ccc(-n2c(=O)[nH]c3ccc(Br)cc3c2=O)cc1	.	.	/	.	.	/
O[C@H]1[C@H]2[C@H](O)CCCN2C[C@H]1O	/	.[12.7 µM]	/	/	/	/
O=C1NC(=S)N(c2ccccc2)C(=O)C1C(c1ccncc1)C1C(=O)NC(=S)N(c2ccccc2)C1=O (stereo not drawn)	.	44.7µM	.	.	.	.
Cn1c(=O)c2[nH]cnc2n(C)c1=O	.	3.36µM!	.	.	?	.
COc1cc(OC)c(OC)cc1CN1CCN(C(=O)COc2ccc3ccccc3c2)CC1	50µM	10µM	.	3.2µM	45µM	.
NC(=O)C1CCN(/C=C2\C(=O)NC(=O)N(Cc3ccco3)C2=O)CC1	?	?	.	79µM	?	.
CCOc1ccc2c3c1O[C@H]1[C@@H](O)C=C[C@H]4[C@@H](C2)N(C)CC[C@@]341	/	.[2.33 µM]	/	/	/	/
O=C1NC(=O)N(Cc2ccco2)C(=O)/C1=C/c1ccc(-c2cccc([N+](=O)[O-])c2)o1	?	3.16µM	?	14.1µM	35.5µM	.
CC1CCN(C(=O)c2ncn(C)c2C(=O)N2CCC(C)CC2)CC1	.	/	.	22.4µM	/	.
CC1=C(C(=O)O)N2C(=O)C(NC(=O)c3nn(C)cc3[N+](=O)[O-])C2SC1 (stereo not drawn)	.	3.5µM	.	?	50µM	.
CCN1CCN(C(=O)Cc2ccccc2OC)CC1	.	.	.	.	.	.
